Sampled rows, rich in hits. Any-hit rate of the full collection: about 1.6%.
FUS yeast rescue = qHTS for Suppressors of FUS Proteinopathy: Primary screen using FUS-linked yeast assay; Potency, µM (doses to about 76.6 µM), hits mostly activators; AID 1347120, 2019; S. cerevisiae FUS-expressing, growth rescue, OD600, 24 h; actives 0.24% (n = 390,000);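 also: plate controls were DMSO vehicle for no effect and reference control for full effect; nearly all actives have a fitted effect of over 55% in size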
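Read-out: OD at 600 nm after 24hr at 30C, reporting rescue of FUS-induced yeast toxicity. Cells at OD 0.005 in galactose (2%) minimal medium; compounds tested in a dilution series; CP55940 titration from 92uM final as control.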
ALOX12 inh = Primary qHTS assay for inhibitors of human arachidonate 12S-lipoxygenase (ALOX12): Round 2. purified 12hLO, xylenol orange hydroperoxide absorbance. AID 1671190, 2021. actives 1.1% (n = 580,000). Polyunsaturated fatty acid lipoxygenase ALOX12 (Homo sapiens), P18054. Potency, µM (highest dose often 108 µM), for the others: at the top dose activity change, negative = inhibition, usual class: inhibitors; also: % is scaled to controls: 0 for no effect and ±100 for the full control effect
Target sequence (P18054 whole entry, looked up): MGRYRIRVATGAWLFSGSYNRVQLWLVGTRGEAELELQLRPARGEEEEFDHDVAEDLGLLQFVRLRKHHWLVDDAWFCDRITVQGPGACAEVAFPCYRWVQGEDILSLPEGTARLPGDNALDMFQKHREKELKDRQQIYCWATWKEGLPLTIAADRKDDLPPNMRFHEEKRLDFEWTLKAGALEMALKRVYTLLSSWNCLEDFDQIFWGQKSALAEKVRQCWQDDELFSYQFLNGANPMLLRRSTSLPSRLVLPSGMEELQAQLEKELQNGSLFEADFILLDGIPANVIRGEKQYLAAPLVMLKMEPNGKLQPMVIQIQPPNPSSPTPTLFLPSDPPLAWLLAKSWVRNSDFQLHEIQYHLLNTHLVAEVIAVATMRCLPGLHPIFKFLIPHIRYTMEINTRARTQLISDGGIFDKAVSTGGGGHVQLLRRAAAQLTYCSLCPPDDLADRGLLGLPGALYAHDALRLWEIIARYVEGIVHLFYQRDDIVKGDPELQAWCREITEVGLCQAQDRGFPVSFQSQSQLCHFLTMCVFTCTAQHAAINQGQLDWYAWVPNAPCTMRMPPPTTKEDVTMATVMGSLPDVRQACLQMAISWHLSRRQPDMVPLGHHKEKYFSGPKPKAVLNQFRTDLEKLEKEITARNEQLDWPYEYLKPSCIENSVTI
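Purified human 12hLO at 150 nM in 25 mM Hepes, 0.01% Triton X-100, pH 7.0, preincubated 15 min at room temperature with compound. Reaction started with 40 uM arachidonic acid, 30 min at room temperature. Hydroperoxide measured by Fe-xylenol orange, 573/405 nm absorbance ratio.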
gsp ag = qHTS for Agonist of gsp, the Etiologic Mutation Responsible for Fibrous Dysplasia/McCune-Albright Syndrome: qHTS. gsp mutant cells, cAMP HTRF, 30 min. actives 0.13% (n = 340,000). AID 624287, 2012. Potency, µM (top dose mostly 76.9 µM), inactives show at the top dose activation (cAMP increase), actives largely listed as activators; active = well fitted activation curve with a large enough effect; inconclusive = small, poorly fitted or top-dose-only effect, or another doubt; inactive = no such curve, though single readings can be large or run the other way; cell line not stated here;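 also: phosphodiesterase inhibitor Ro 20-1724 added with compounds to block cAMP breakdown; nearly all actives have a fitted effect of over 60% in size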
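Cells stably selected in G418 were plated at 2000/well, grown 16-24 hr, then given compounds in DMSO with the PDE inhibitor […] (300 uM solution added) for 30 min at 37C; cAMP was read by HTRF.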
gsp antagonist = qHTS for Antagonists of gsp, the Etiologic Mutation Responsible for Fibrous Dysplasia/McCune-Albright Syndrome: qHTS; Potency, µM (series often up to 76.9 µM), for the others: at the top dose activity change, negative = inhibition, usual class: inhibitors; AID 624288, 2012; actives 0.4% (n = 340,000); gsp-mutant cells, cAMP HTRF, 30 min; calls by dose curve; cell line not stated here;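 also: intracellular cAMP measured with PDE inhibitor Ro 20-1724 present during compound exposure; % is scaled to controls: 0 for no effect and ±100 for the full control effect; nearly all actives have a fitted effect of over 65% in size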
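Cells, 2000/well, grown 16–24 h in DMEM 10% FBS with 0.5 mg/ml G418, then compounds plus […] (300 uM addition stock), 30 min at 37C. cAMP read by HTRF (cAMP-d2 and anti-cAMP antibody-K in lysis buffer) after 30 min RT.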
Mito fusion yeast = qHTS Assay for Small Molecule Inhibitors of Mitochondrial Division or Activators of Mitochondrial Fusion | S. cerevisiae fusion-defective mutant growth rescue, CellTiterGlo 48 h | Potency, µM (top dose mostly 46.1 µM), without a hit: at the highest dose growth rescue (activation), hits mostly activators | actives 0.23% (n = 320,000); also: % of control where 0% means no effect; nearly all actives have a fitted effect of over 45% in size
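Yeast fusion mutant, YPEG (non-fermentable carbon), compound, 48 h at 37C non-permissive; CellTiterGlo added, 10 min RT, luminescence read. Rescued growth = division inhibition.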
An asterisk follows results filed as active; i = inactive; ? = inconclusive; . = no result given; ! = not confirmed by another sample; [ ] = remark or other dose. Unless noted, calls follow the shape of the dose curve; as a rule, active = well fitted curve in the direction sought with a large enough effect; inconclusive = small, poorly fitted or top-dose-only effect, or another doubt; inactive = no such curve, though single readings can be large; an effect the other way counts as inactive or inconclusive. Potency is read from the fitted curve at half-maximal effect.

SMILES	FUS yeast rescue	ALOX12 inh	gsp ag	gsp antagonist	Mito fusion yeast
Clc1cc(Cn2nnc(-c3ccccc3Br)n2)cc2c1OCCCO2	.	4%	.	.	.
O=C(O)c1cccc(-n2cc(-c3cccc(C(F)(F)F)c3)cn2)c1	i	11%	19%	-27%	16µM*
O=C(O)c1cccc(NC2=C(Cl)C(=O)c3ccccc3C2=O)c1	i	?	?	50µM*	-3%
CCN(CC)c1ccc(C(=O)O)cc1	i	-5%	-37%	2%	5%
CCN(CC)S(=O)(=O)c1ccc(Cl)c(NC(=O)CSc2cccc[n+]2[O-])c1	i	0%	8.9µM*	12%	0%
COc1ccc(C(=O)Oc2ccc3c(-c4ccc(OC)cc4)cc(=O)oc3c2)cc1	.	-12%	.	.	.
CCOC(=O)c1ccc(CC(=O)c2ccc(O)cc2O)o1	i	5%	15%	8.9µM*	0%
O=C(NCc1cccc(Br)c1)c1cc(-c2ccccc2)nn1CC1CC(c2cccc([N+](=O)[O-])c2)=NO1 (configuration not stated)	32µM*	-3%	-6%	-11%	.
O=C(O)C[C@@H]1CCN(C(=O)c2ccco2)C[C@@H]1CC1=NCCc2ccccc21	.	6%[176 µM]	.	.	.
COc1ccccc1-n1cc(-c2ccccc2)c2c(=S)nc[nH]c21	i	45µM*	-9%	-4%	-31%
O=C(COC(=O)c1ccccc1C(=O)c1ccccc1)Nc1ccc(SC(F)F)cc1	?	-22%	3%	-12%	16µM*
O=C(NC1CCCCCCC1)c1cc(COc2ccc3ncccc3c2)on1	i	10%	3%[15.4 µM]	40µM*	1%
Cc1cc(-c2csc3nc[nH]c(=S)c23)cc(C)c1C	i	28µM*	11%[15.4 µM]	?	5%
Nc1ccc(O)cc1C(=O)OCC(=O)c1ccc(C2CCCCC2)cc1	i	11µM*	-2%[15.4 µM]	-16%	9%
CCOC(=O)c1c(NC(=O)C(C)OC(=O)c2ccc(NC(=O)CC#N)cc2)sc2c1CCCC2 (configuration not stated)	i	-6%	4%	-15%	28%
O=C(c1ccc2c(c1)CCC2)N1C[C@H]2CC[C@@H]1CN(Cc1cscn1)C2	.	47%	.	.	.
CNC(=O)c1ccc(/C=C/C(=O)c2ccc(OCCC(C)C)cc2)cc1	.	40%	.	.	.
Cc1ccccc1Cn1c(N2CCN(Cc3ccccc3)CC2)nc2c1c(=O)[nH]c(=O)n2C	.	36%	.	.	.
CCOC(=O)/C(C#N)=C/c1ccc(OCC(=O)N2CCOCC2)cc1	.	37%	.	.	.
O=C(O)CSc1nc(-c2ccccc2)nc2c1oc1ccccc12	i	2%	17%	-28%	3%
Cn1c(=O)c2[nH]c(COc3ccccc3)nc2n(C)c1=O	i	19%	3.2µM*	3%	.
O=C(CCCOc1ccccc1)OCC(=O)c1ccc(F)c(F)c1	.	2%	.	.	.
O=c1c(O[C@@H]2O[C@H](CO)[C@H](O)[C@H](O)[C@H]2O)c(-c2ccc(O)c(O)c2)oc2cc(O)cc(O)c12	.	.	.	.	-5%
CCOc1ccc(C(=O)Nc2ccc(C(F)(F)F)n(C)c2=O)cc1	i	0%	28µM*	3%	4%
CNC(=S)N/N=C/c1cn(CCOc2cccc(OC)c2)c2ccccc12	i	35µM*	13%[15.4 µM]	15%	?
SMILES	FUS yeast rescue	ALOX12 inh	gsp ag	gsp antagonist	Mito fusion yeast
COc1ccc(NC(=O)Cc2ccc(C)cc2)cc1S(=O)(=O)N1CCCCC1	i	182%	13%	-11%	-1%
Cc1cccc(C(=O)NC(C)C(=O)OCc2cc(=O)oc3cc(O)ccc23)c1 (configuration not stated)	.	-13%	.	.	.
O=C(Oc1ccc2c(=O)c(Oc3ccccc3Br)coc2c1)c1cccs1	.	39%	.	.	.
S=c1[nH]nc(-c2cc(-c3ccco3)[nH]n2)n1-c1ccccc1	i	22µM*	?	-4%	1%
CCc1nnc(NS(=O)(=O)c2ccc(NC(=S)NC(=O)c3ccc(Br)cc3)cc2)s1	.	5.6µM*	-10%	?	1%
CN(C)c1ncnc2sc3c(c12)CCN(Cc1ccc2cc[nH]c2c1)C3	.	-8%	.	.	.
Cc1cccc(-c2n[nH]c(=S)n2/N=C/C=C/c2ccco2)c1	i	25µM*	-18%	-17%	-5%
FC(F)(F)c1ccccc1-c1nc(NCc2cccnc2)c2ccccc2n1	.	45µM*	.	.	.
CC(=O)Nc1ccc(S(=O)(=O)N(C)Cc2ccccc2)cc1	.	-9%	5%	11%	-2%
C#CCOC(=O)c1ccccc1C(=O)N(C1CCCCC1)C1CCCCC1	.	18%	.	.	.
Cc1c(C(=O)N2CCOCC2)sc(NC(=O)c2ccc([N+](=O)[O-])cc2)c1C#N	i	-18%	19%[15.4 µM]	35µM*	10%
COc1cc(/C=C(/C#N)C(=O)C(C)(C)C)ccc1OC(F)F	.	7%	.	.	.
CCOC(=O)c1nn(-c2ccc(F)cc2)c(=O)c2c(N)scc12	i	?	22%	-3%	-29%
CC(C)(C)c1ccc(/C=N/NC(=S)NCc2ccccc2)cc1	i	45µM*	-17%[15.4 µM]	6%	-2%
COc1ccccc1NC(=O)c1ncoc1-c1cccc(C)c1	.	13%	.	.	.
Cc1cccc(C)c1NC(=S)NC(C)CCc1ccccc1 (configuration not stated)	i	40µM*	5%[15.4 µM]	4%	11%
CC(C)Cn1cc(C(=O)N2CCN(c3cccc(Cl)c3)CC2)c2c3ccccc3n(C)c2c1=O	35µM*	-20%	.	.	.
O=[N+]([O-])c1ccc(N/N=C/c2sc(N3CCOCC3)nc2-c2ccccc2)c(S(=O)(=O)Nc2ccccc2Cl)c1	i	0%	-107%	4µM*	-9%
CS(=O)(=O)Nc1cccc(-c2cncnc2NCc2ccccc2)c1	.	40µM*	.	.	.
O=C(/C=C\NCC(=O)c1ccccc1)c1ccc2ccccc2c1	i	35µM*	7%	-14%	3%
COC(=O)c1ccc(CC(=O)c2ccc(O)cc2O)o1	i	.	4%	?	17%
COc1ccc(-c2cc(C(=O)NNC(=S)NC(=O)c3c(-c4ccccc4)noc3C)[nH]n2)cc1	i	11µM*	19%	-18%	0%
COCCN1C(=O)CO[C@H]2CN(c3ncccn3)C[C@H]21	.	50µM*	.	.	.
O=C(Cc1cccs1)OCC(=O)c1ccccc1	.	40µM*	.	.	.
Cc1sc2ncn(CC(=O)N3CCN(c4ccccc4)CC3)c(=O)c2c1S(=O)(=O)N1CCC(C)CC1	25µM*	-27%	.	.	.
SMILES	FUS yeast rescue	ALOX12 inh	gsp ag	gsp antagonist	Mito fusion yeast
CN1[C@@H](CCC(=O)NCc2cccs2)CNC(=O)[C@@H]2[C@H]1CCN2Cc1cccc(Cl)c1	.	34%	.	.	.
O=C(NCCc1ccccc1)c1ccc2c(c1)OCCN(c1ccccc1)C2	.	-11%[176 µM]	.	.	.
Cc1cccc(/C=N/n2c(COc3ccccc3)n[nH]c2=S)c1	i	40µM*	0%	-20%	-7%
O=C(/C=C/c1cccc(Cl)c1)Nn1c(-c2cccs2)nc2ccccc2c1=O	i	-22%	-10%[15.4 µM]	-22%	16µM*
COc1ccc(CNC(=O)[C@@H]2CCC[C@@H](NC(=O)c3ccccc3)CN(C)C(=O)C2)cc1	.	36%	.	.	.
COc1ccc(/C=N/NC(=S)NCCc2ccccc2)cc1	i	?	-4%	-10%	-16%
CCCCN(Cc1ccccc1)c1ccc(NS(=O)(=O)c2ccc(F)cc2)cc1C(=O)O	.	4µM*	.	.	.
Cc1cc(=O)[nH]c(SCC(=O)c2ccc(O)c(O)c2)n1	i	4.5µM*	22%	2%	3%
